Where two headings read alike, the source gives them in different places.
Legend:
Set-up in all cases: species or system human, MV4-11 + K-562 + COLO205 + SK-N-BE2 + OVCAR-8
ACVR1B = conditions: read-out: apparent Kd, n = 1
ADCK3 = conditions: read-out: apparent Kd; compound concentrations:100 nM and 1000 nM (sheet 'Samples'); n = 1
NQO2 = conditions: read-out: apparent Kd; compound concentrations:100 nM and 1000 nM (sheet 'Samples'); n = 1
TGFBR1 = conditions: read-out: apparent Kd; compound concentrations:100 nM and 1000 nM (sheet 'Samples'); n = 1
CIT = conditions: read-out: apparent Kd; compound concentrations: 100 nM and 1000 nM (sheet 'Samples'), CATDS: 6.8145894715466407E-2; n = 1
CSNK1A1 = conditions: read-out: apparent Kd, compound concentrations: 100 nM and 1000 nM (sheet 'Samples'), n = 1
CSNK1D = conditions: read-out: apparent Kd, compound concentrations: 100 nM and 1000 nM (sheet 'Samples'), n = 1
CSNK1E = conditions: read-out: apparent Kd, n = 1
DJA1 = system: T1, DJA1; conditions: read-out: apparent Kd; compound concentrations: 100 nM and 1000 nM (sheet 'Samples'), CATDS: 6.7999729986940594E-2; n = 1
T1 construct: gene DNAJA1

GAK = conditions: read-out: apparent Kd, compound concentrations: 100 nM and 1000 nM (sheet 'Samples'), n = 1
MAPK10 = conditions: read-out: apparent Kd, compound concentrations: 100 nM and 1000 nM (sheet 'Samples'), n = 1
MAPK14 = conditions: read-out: apparent Kd, n = 1
MAPK9 = conditions: read-out: apparent Kd, compound concentrations: 100 nM and 1000 nM (sheet 'Samples'), n = 1
MAPKAPK2 = conditions: read-out: apparent Kd, n = 1
PKN3 = conditions: read-out: apparent Kd; compound concentrations: 100 nM and 1000 nM (sheet 'Samples'), CATDS: 6.6861054791119798E-2; n = 1
PRKCQ = conditions: read-out: apparent Kd; compound concentrations: 100 nM and 1000 nM (sheet 'Samples'), CATDS: 6.9749841239759497E-2; n = 1
DDR1 = conditions: read-out: apparent Kd; compound concentrations: 100 nM and 1000 nM (sheet 'Samples'), CATDS: 4.5461807893970897E-2; n = 1
DDR2 = conditions: read-out: apparent Kd; compound concentrations: 100 nM and 1000 nM (sheet 'Samples'), CATDS: 4.1041053531745197E-2; n = 1
MAPK11 = conditions: read-out: apparent Kd; compound concentrations: 100 nM and 1000 nM (sheet 'Samples'), CATDS: 5.6945469434317497E-2; n = 1
MAPK8 = conditions: read-out: apparent Kd; compound concentrations: 100 nM and 1000 nM (sheet 'Samples'), CATDS: 5.2366017866035799E-2; n = 1
NLK = conditions: read-out: apparent Kd; compound concentrations: 100 nM and 1000 nM (sheet 'Samples'), CATDS: 5.1907933882023798E-2; n = 1
RIPK3 = conditions: read-out: apparent Kd; compound concentrations: 100 nM and 1000 nM (sheet 'Samples'), CATDS: 4.0216087331075998E-2; n = 1
SIK3 = conditions: read-out: apparent Kd; compound concentrations: 100 nM and 1000 nM (sheet 'Samples'), CATDS: 4.1962261561680501E-2; n = 1
ACOX3 = conditions: read-out: apparent Kd; compound concentrations: 100 nM and 1000 nM (sheet 'Samples'), CATDS: 0.63885197419414497; n = 1
FECH = conditions: read-out: apparent Kd; compound concentrations: 100 nM and 1000 nM (sheet 'Samples'), CATDS: 0.41072954272515799; n = 1
CLK1 = conditions: read-out: apparent Kd; compound concentrations:100 nM and 1000 nM (sheet 'Samples'); n = 1
CLK4 = conditions: read-out: apparent Kd; compound concentrations:100 nM and 1000 nM (sheet 'Samples'); n = 1
DYRK1A = conditions: read-out: apparent Kd; compound concentrations:100 nM and 1000 nM (sheet 'Samples'); n = 1
ILK = conditions: read-out: apparent Kd; compound concentrations:100 nM and 1000 nM (sheet 'Samples'); n = 1
MAP2K1 = conditions: read-out: apparent Kd; compound concentrations:100 nM and 1000 nM (sheet 'Samples'); n = 1
MAP2K2 = conditions: read-out: apparent Kd; compound concentrations:100 nM and 1000 nM (sheet 'Samples'); n = 1
NNT = conditions: read-out: apparent Kd; compound concentrations:100 nM and 1000 nM (sheet 'Samples'); n = 1
PIP4K2C = conditions: read-out: apparent Kd; compound concentrations:100 nM and 1000 nM (sheet 'Samples'); n = 1
STK26 = conditions: read-out: apparent Kd; compound concentrations:100 nM and 1000 nM (sheet 'Samples'); n = 1
[1] = compound concentrations:100 nM and 1000 nM (sheet 'Samples')

N#Cc1ccc(-c2cc(-c3c[nH]nc3-c3ccccn3)ccn2)cc1 [GW693028X]
potency estimated from few doses (ACVR1B; [1]): 872 nM | potency estimated from few doses (ADCK3): 671 nM | potency estimated from few doses (NQO2): 773 nM | potency estimated from few doses (TGFBR1): 263 nM

Fc1ccc(-c2nn3ccccc3c2-c2ccncc2)cc1 [GW434756X]
potency estimated from few doses (ACVR1B; compound concentrations: 100 nM and 1000 nM (sheet 'Samples'), CATDS: 6.8235886805588605E-2): 1230 nM | potency estimated from few doses (CIT): 1230 nM | potency estimated from few doses (CSNK1A1; CATDS: 7.0903830983545899E-2): 1120 nM | potency estimated from few doses (CSNK1D; CATDS: 0.180022890791455): 233 nM | potency estimated from few doses (CSNK1E; compound concentrations: 100 nM and 1000 nM (sheet 'Samples'), CATDS: 9.3100036539018993E-2): 644 nM | potency estimated from few doses (DJA1): 1240 nM | potency estimated from few doses (GAK; CATDS: 6.3982915513231806E-2): 1440 nM | potency estimated from few doses (MAPK10; CATDS: 7.0993589128773599E-2): 1120 nM | potency estimated from few doses (MAPK14; compound concentrations: 100 nM and 1000 nM (sheet 'Samples'), CATDS: 8.8352679979738905E-2): 709 nM | potency estimated from few doses (MAPK9; CATDS: 6.4345745846517005E-2): 1420 nM | potency estimated from few doses (MAPKAPK2; compound concentrations: 100 nM and 1000 nM (sheet 'Samples'), CATDS: 0.114976727477382): 449 nM | potency estimated from few doses (PKN3): 1290 nM | potency estimated from few doses (PRKCQ): 1160 nM

NC(=O)c1ccc2c(-c3ccnc(NCCCO)n3)c(-c3ccc(F)cc3)nn2c1 [GW581744X]
potency estimated from few doses (ACVR1B; compound concentrations: 100 nM and 1000 nM (sheet 'Samples'), CATDS: 5.1726105609422098E-2): 678 nM | potency estimated from few doses (CSNK1A1; CATDS: 4.4417171665787201E-2): 1210 nM | potency estimated from few doses (CSNK1D; CATDS: 0.12647868619351901): 70.3 nM | potency estimated from few doses (CSNK1E; compound concentrations: 100 nM and 1000 nM (sheet 'Samples'), CATDS: 7.8439067124282905E-2): 202 nM | potency estimated from few doses (DDR1): 1100 nM | potency estimated from few doses (DDR2): 1740 nM | potency estimated from few doses (GAK; CATDS: 5.7317399451807E-2): 485 nM | potency estimated from few doses (MAPK10; CATDS: 0.179195319148265): 38 nM | potency estimated from few doses (MAPK11): 495 nM | potency estimated from few doses (MAPK14; compound concentrations: 100 nM and 1000 nM (sheet 'Samples'), CATDS: 0.23382543991059199): 25.3 nM | potency estimated from few doses (MAPK8): 651 nM | potency estimated from few doses (MAPK9; CATDS: 0.113637290114738): 86.9 nM | potency estimated from few doses (MAPKAPK2; compound concentrations: 100 nM and 1000 nM (sheet 'Samples'), CATDS: 0.15591620581864199): 48 nM | potency estimated from few doses (NLK): 670 nM | potency estimated from few doses (RIPK3): 1940 nM | potency estimated from few doses (SIK3): 1560 nM

Cc1ccc(NC(=O)c2cccc(C#N)c2)cc1-c1ccc(C(=O)Nc2ccncc2)cc1 [GSK1398463A]
potency estimated from few doses (ACOX3): 513 nM | potency estimated from few doses (FECH): 1300 nM

Nc1nc(-c2ccc(F)cc2)c(-c2ccc3ncccc3n2)s1 [GW785804X]
potency estimated from few doses (ACVR1B; [1]): 57.9 nM | potency estimated from few doses (CLK1): 997 nM | potency estimated from few doses (CLK4): 1100 nM | potency estimated from few doses (CSNK1E; [1]): 2400 nM | potency estimated from few doses (DYRK1A): 1970 nM | potency estimated from few doses (ILK): 2080 nM | potency estimated from few doses (MAP2K1): 1910 nM | potency estimated from few doses (MAP2K2): 2060 nM | potency estimated from few doses (MAPK14; [1]): 567 nM | potency estimated from few doses (MAPKAPK2; [1]): 1410 nM | potency estimated from few doses (NNT): 164 nM | potency estimated from few doses (PIP4K2C): 2210 nM | potency estimated from few doses (STK26): 2330 nM

From PMC11062922 (Nature Chemical Biology, 2023)
